Values without a mark were called inactive. Results filed as inconclusive are left out. A call without a number means that no potency is given here. Activity calls are given as the source filed them. Unless noted, calls follow the shape of the dose curve; as a rule, active = well fitted curve in the direction sought with a large enough effect; inconclusive = small, poorly fitted or top-dose-only effect, or another doubt; inactive = no such curve, though single readings can be large; an effect the other way counts as inactive or inconclusive.
Legend:
[1] = biological target: Glutaminase kidney isoform, mitochondrial (Homo sapiens) (UniProt O94925); experiment: qHTS for Inhibitors of Glutaminase (GLS): LOPAC Validation (AID 624146); also: nearly all actives have a fitted effect of over 60% in size; also: potency is read from the fitted curve at half-maximal effect
Chain of Glutaminase kidney isoform, mitochondrial (Homo sapiens) (O94925 whole entry, looked up, canonical isoform): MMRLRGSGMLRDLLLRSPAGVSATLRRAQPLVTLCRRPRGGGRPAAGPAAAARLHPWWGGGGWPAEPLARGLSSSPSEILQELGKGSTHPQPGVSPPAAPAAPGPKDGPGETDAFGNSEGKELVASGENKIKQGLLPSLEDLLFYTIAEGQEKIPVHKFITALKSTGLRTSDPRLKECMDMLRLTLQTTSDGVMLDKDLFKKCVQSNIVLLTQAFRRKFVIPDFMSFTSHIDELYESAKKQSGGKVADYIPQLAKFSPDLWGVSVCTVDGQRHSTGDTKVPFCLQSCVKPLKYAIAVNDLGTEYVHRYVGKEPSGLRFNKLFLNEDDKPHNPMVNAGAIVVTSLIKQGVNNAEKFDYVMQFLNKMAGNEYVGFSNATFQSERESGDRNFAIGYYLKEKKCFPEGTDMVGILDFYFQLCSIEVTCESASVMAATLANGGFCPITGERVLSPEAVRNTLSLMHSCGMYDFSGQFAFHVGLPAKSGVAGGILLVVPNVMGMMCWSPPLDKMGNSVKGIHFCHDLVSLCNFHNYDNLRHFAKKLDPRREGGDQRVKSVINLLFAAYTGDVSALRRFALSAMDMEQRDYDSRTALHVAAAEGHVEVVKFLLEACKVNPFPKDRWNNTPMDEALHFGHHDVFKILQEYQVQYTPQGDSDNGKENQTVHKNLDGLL
How it was run: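 hKGA in 45 mM KH2PO4 (pH 8.2), 0.02% Tween-20 with compound, then 1mM L-Glutamine (stock as added) plus glutamate oxidase/HRP/Amplex red coupling mix. Fluorescence read initially and after 30 min at RT; signal change reflects glutamate formation.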

[2] = qHTS of Trypanosoma Brucei Inhibitors: LOPAC Validation (AID 624147)
How it was run: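 Luminescent Kinase-Glo Plus end-point after 45 min room-temperature reaction of T. brucei pyruvate kinase started with 130 uM ADP (final). Buffer TEA 50 mM pH 7.2 with KCl, MgCl2, BSA, Tween-20; titration-based qHTS with fitted concentration-effect curves.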

[3] = biological target: Glucagon-like peptide 1 receptor (Homo sapiens) (UniProt P43220); experiment: qHTS of GLP-1 Receptor Agonists: LOPAC Validation (AID 624148);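 also: higher luminescence signal means agonism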
Chain of Glucagon-like peptide 1 receptor (Homo sapiens) (P43220 whole entry, looked up): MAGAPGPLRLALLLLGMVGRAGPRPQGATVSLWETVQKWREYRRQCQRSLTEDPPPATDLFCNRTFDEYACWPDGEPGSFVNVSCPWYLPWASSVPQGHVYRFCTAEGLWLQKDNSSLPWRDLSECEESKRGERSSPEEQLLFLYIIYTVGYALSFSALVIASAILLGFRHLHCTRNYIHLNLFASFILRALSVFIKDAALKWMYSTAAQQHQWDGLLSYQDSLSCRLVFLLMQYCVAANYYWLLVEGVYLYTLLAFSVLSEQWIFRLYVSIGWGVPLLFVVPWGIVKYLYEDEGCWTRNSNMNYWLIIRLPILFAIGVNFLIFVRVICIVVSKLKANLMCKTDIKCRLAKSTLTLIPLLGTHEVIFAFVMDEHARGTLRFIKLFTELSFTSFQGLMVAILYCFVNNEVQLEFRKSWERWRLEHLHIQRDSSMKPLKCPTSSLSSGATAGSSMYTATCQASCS
How it was run: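 HEK293 cells stably co-expressing GLP-1R and a cAMP-responsive luciferase reporter, plated 12 hours before compound, then incubated 4-6 hr at 37 deg C. Luminescence read 12 min after detection reagent.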

[4] = qHTS of Nrf2 Activators: LOPAC Validation (AID 624149)
How it was run: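 Following overnight seeding in 5% FBS OPTI-MEM, AREc32_Fluc cells receive compounds for a 24 hr incubation at 37 deg C with 5% CO2. Steady-Glo is added, and after 30 min at RT luminescence is recorded.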

[5] = HTS Assay for Allosteric Antagonists of the Human D2 Dopamine Receptor: Hit Validation in HTRF (AID 624455); also: potency is read from the fitted curve at half-maximal effect;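 also: stable D1 dopamine receptor cell line scored for blocking the D1 response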
How it was run: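 Validation of hits used D1 receptor stably expressed in cells with HTRF detection of response inhibition; origin screen measured calcium flux following EC80 dopamine in a force-coupled, inducible Hek293 Trex D2 cell line.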

[6] = qHTS for compounds that reverse cellular toxicity of Amyloid beta (A-beta) peptide in yeast: LOPAC Validation Assay (AID 720559)
How it was run: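 OD600 growth readout after 48 hr at 30 C; A-beta-toxic yeast plus pinned compounds in medium. Normalization: DMSO = negative, equimolar FeCl3 + clioquinol = positive.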

[7] = qHTS for Activators of Parkin Expression: LOPAC Validation Assay (NLuc Reporter) (AID 720572)
How it was run: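 NLuc signal, read 10 min after reagent and following a prior FLuc read, is normalized to DMSO (0) and positive controls (100%). Cells: neuronal Parkin-promoter coincidence reporter line; compounds tested 7-point, 24 h, 37 C, 5% CO2.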

[8] = qHTS for Activators of Parkin Expression: LOPAC Validation Assay (FLuc Reporter) (AID 720573)
How it was run: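 FLuc luminescence read-out from a neuronal line expressing a Parkin-promoter-driven coincidence reporter. Cells treated 24 h at 37 C, 5% CO2 with compounds at 7 concentrations; signal increase normalized to DMSO and positive control.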

[9] = qHTS assay for small molecule agonists of the antioxidant response element (ARE) signaling pathway (AID 651741; active = well fitted activation curve with a large enough effect in the signal ratio; the % refers to the signal ratio; also: potency is read from the fitted curve at half-maximal effect)
How it was run: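 HepG2 ARE-bla reporter cells, 2,000/well; 5 h settle at 37 C/5% CO2; compound pin transfer (23 nL, DMSO); 16 h at 37 C; LiveBLAzer B/G FRET substrate, 2 h RT; fluorescence intensity read.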

[10] = qHTS assay for small molecule activators of the p53 signaling pathway (AID 651743; active = well fitted activation curve with a large enough effect in the signal ratio, not every such curve was filed as active; the % refers to the signal ratio; also: series mostly up to about 92 µM); details: HCT-116 p53RE-bla, beta-lactamase FRET ratio, 16 h; activation: active compounds read high
How it was run: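 Reporter: beta-lactamase driven by p53 response elements, stably integrated in HCT-116 cells. Cells seeded at 4,000/well, 5 h preincubation, compound (DMSO) 16 h at 37 C; B/G FRET substrate 2 h RT; fluorescence intensity read.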

[11] = qHTS assay for small molecule activators of the nuclear factor-kappa B (NF-kB) signaling pathway (AID 651749; active = well fitted activation curve with a large enough effect in the signal ratio; the % refers to the signal ratio; also: series mostly up to about 77 µM); details: NF-kB-bla ME-180 cells, beta-lactamase FRET ratio, 16 h; active compounds read high
How it was run: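 NF-kB-bla ME-180 cells, 2,000/well; 23 nL compound or DMSO pinned; 16 hr, 37C/5% CO2; beta-lactamase FRET read-out.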

[12] = qHTS assay for environmental chemicals that activate the Aryl hydrocarbon Receptor (AhR) signaling pathway (AID 651777); details: 1A2-DRE human hepatoma cells, luciferase, 24 h; activation: active compounds read high; also: nearly all actives have a fitted effect of over 15% in size
How it was run: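 Human hepatoma 1A2-DRE cells stably carrying a DRE/CYP1A2 promoter–luciferase reporter, 1,200 cells/well, exposed to compound 24 hr at 37 C. Luciferase read by One-Glo luminescence after 30 min at room temperature; increased signal marks AhR activation.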

[13] = biological target: Peroxisome proliferator-activated receptor alpha (Homo sapiens) (UniProt Q07869); experiment: qHTS assay for small molecule agonists of the peroxisome proliferator-activated receptor alpha (PPARalpha) signaling pathway (AID 651778); details: PathHunter PPARalpha complementation, chemiluminescence, 6 h; active compounds read high
Chain of Peroxisome proliferator-activated receptor alpha (Homo sapiens) (Q07869 whole entry, looked up, the tested form may be a part): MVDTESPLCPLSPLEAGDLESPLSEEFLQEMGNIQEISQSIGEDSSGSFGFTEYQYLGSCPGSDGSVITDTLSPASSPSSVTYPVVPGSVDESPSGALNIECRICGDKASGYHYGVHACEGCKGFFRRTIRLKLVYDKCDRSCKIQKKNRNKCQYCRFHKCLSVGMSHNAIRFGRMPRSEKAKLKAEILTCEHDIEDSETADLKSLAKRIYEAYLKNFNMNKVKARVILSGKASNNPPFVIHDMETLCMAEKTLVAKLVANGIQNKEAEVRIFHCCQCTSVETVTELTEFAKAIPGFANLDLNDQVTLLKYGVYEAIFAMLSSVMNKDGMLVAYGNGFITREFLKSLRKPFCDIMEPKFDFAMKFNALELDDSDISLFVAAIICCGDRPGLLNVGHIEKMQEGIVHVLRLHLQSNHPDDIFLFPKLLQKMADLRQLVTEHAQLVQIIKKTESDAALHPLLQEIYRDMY
How it was run: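 Enzyme-fragment complementation assay in which ligand-bound PPARalpha translocates and forms an active enzyme that generates chemiluminescence. Cells were plated overnight, exposed to compound for 6 hr at 37 C, and then given detection reagent for 60 min at room temperature.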

[14] = biological target: Arylsulfatase A (Homo sapiens) (UniProt P15289); experiment: qHTS screen for enhancers of Arylsulfatase A (ASA1): LOPAC Validation Assay (AID 720538); also: potency is read from the fitted curve at half-maximal effect
Chain of Arylsulfatase A (Homo sapiens) (P15289 whole entry, looked up): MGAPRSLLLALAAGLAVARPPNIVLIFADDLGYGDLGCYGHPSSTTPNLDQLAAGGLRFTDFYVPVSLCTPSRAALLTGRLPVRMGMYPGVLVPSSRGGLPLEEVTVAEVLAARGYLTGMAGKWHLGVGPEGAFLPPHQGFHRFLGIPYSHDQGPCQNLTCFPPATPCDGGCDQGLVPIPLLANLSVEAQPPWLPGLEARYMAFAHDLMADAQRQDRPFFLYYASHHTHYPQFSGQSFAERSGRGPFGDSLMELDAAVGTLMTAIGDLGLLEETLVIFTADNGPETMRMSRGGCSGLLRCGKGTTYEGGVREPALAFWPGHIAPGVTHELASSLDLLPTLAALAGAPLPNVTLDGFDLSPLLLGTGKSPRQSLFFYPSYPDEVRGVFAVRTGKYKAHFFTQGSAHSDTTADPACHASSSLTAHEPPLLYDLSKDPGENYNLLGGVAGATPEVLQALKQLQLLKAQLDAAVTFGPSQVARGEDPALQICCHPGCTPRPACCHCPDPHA
How it was run: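 Read-out: fluorescence at Ex=525/Em=598 nm after 1N NaOH final stop. Patient fibroblasts carrying ASA-I179S had 48h compound exposure, then 14h room-temperature pNCS hydrolysis (0.5mM final) in lysis buffer. Signal increase = enhanced activity.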

SMILES	Potency [1]	Potency [2]	outcome [3]	Potency [4]	Potency [5]	outcome [6]	Potency [7]	outcome [8]	Potency [9]	activation [10] [%]	activation [11] [%]	activation [12] [%]	max response [13] [%]	Potency [14]
CC(N)c1cccc(Cl)c1Cl (centres undefined)	inactive	inactive	inactive	inactive	inactive	inactive	inactive	inactive						
NCCc1c[nH]c2ccc(C(N)=O)cc12	inactive	inactive	inactive	inactive	inactive	inactive	inactive	inactive						
O=C(O)c1cc[c]([Hg][Cl])cc1	3.55 µM (active)		inactive		inactive	inactive	inactive	inactive	30.6 µM (active)	10.2	4.33	-2.48	-9.79	inactive
C[Se]C[C@H](N)C(=O)O	inactive		inactive	inactive	inactive	inactive	inactive	inactive						inactive
C[N+](C)(C)CCOC(=O)CBr	inactive	inactive	inactive	inactive	inactive	inactive	inactive	inactive						
CN(N=O)c1ccc(O)c(O)c1	inactive		inactive	inactive		inactive	inactive	inactive						3.01 µM (active)
O=[N+]([O-])/C=C/c1ccc2c(c1)OCO2	12.6 µM (active)		inactive	inactive	inactive	inactive	inactive	inactive						
CC(Cc1ccc(OCC(=O)O)cc1)NCC(O)c1cccc(Cl)c1 (centres undefined)	inactive	inactive		inactive	inactive	inactive	inactive	inactive						inactive
NC(=O)CI	inactive		inactive	inactive	inactive	inactive	inactive	inactive						inactive
CCCN(CCC)C1CCc2cccc(O)c2C1 (centres undefined)	inactive	inactive	inactive	inactive		inactive	inactive	inactive						inactive
N[C@@H](Cn1oc(=O)[nH]c1=O)C(=O)O	inactive	inactive	inactive	inactive	inactive	inactive	inactive	inactive						
CCCN1CCc2cccc3c2[C@H]1Cc1ccc(O)c(O)c1-3	1.41 µM (active)		inactive	inactive		inactive	inactive	inactive						inactive
C=CCN1CCc2cccc3c2[C@H]1Cc1ccc(O)c(O)c1-3	0.891 µM (active)		inactive	inactive	51.7 nM (active)	inactive	inactive	inactive						
CCCCCCC(C)(C)c1ccc([C@@H]2C[C@H](O)CC[C@H]2CCCO)c(O)c1	inactive	inactive	inactive	inactive	inactive	inactive	inactive	inactive						
CC(C)(O)[C@@H]1C2OC(=O)[C@@H]1[C@]1(O)C[C@H]3O[C@]34C(=O)O[C@H]2[C@]14C (tested in a mixture with another compound)	inactive	inactive	inactive	inactive	inactive	inactive	inactive	inactive						inactive
NC(=O)c1cc(N2CC2)c([N+](=O)[O-])cc1[N+](=O)[O-]	inactive	inactive	inactive	inactive	inactive	inactive	inactive	inactive						

Source: PubChem BioAssay (NCATS)
